# Bioassay records from PubChem.
# Vaccinia Venus – inhibitors of vaccinia virus (Venus reporter); Potency, µM (top dose mostly 36.5 µM), without a hit: at the highest dose activity change, negative = inhibition, actives largely listed as inhibitors; Vaccinia virus Venus reporter expression, fluorescence; 330,000 tested, 0.46% active; calls by dose curve; tested in A549 cells; further: potency means the concentration at half of the fitted maximal effect; nearly all actives have a fitted effect of over 30% in size
# FMDV antiviral – blocks foot and mouth disease virus; 410,000 tested, 1.2% active; AID 1159524; Potency, µM (titrated, usually from 57.9 µM), for inactives: top-dose activity change, negative = inhibition, most hits filed as inhibitors; FMDV antiviral cell-based qHTS; calls by dose curve; tested in HEK293T cells; further: read-out not given here; potency means the concentration at half of the fitted maximal effect; nearly all actives have a fitted effect of over 45% in size
# Vaccinia mCherry – vaccinia inhibition (mCherry reporter); Vaccinia virus mCherry reporter infection, fluorescence; Potency, µM (highest dose often 36.5 µM), inactives show at the top dose activity change, negative = inhibition, hits mostly inhibitors; 310,000 tested, 0.63% active; AID 720579; calls by dose curve; tested in A549 cells; further: potency means the concentration at half of the fitted maximal effect; nearly all actives have a fitted effect of over 35% in size
# HCMV antiviral – human cytomegalovirus inhibition; 410,000 tested, 4.5% active; activity change, negative = inhibition, % at 57.5 µM; HFF cells, HCMV-luciferase reporter, 72 h; stronger effect = lower value; AID 1259415; in the data active means activity change below about -60%; inconclusive means no clear call, values can overlap the other calls; inactive means above about -39%
#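 Two compound doses tested in HFFs infected with HCMV-luciferase, MOI 1 PFU/cell, 72 h at 37C. Lysate luminescence read with OneGlo; data normalized against buffer-only and 10uM Salinomycin inhibitor controls.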
# LASV entry inh – blocks Lassa virus binding to or entry into cells; Lassa virus pseudotype entry inhibition, cell reporter; Potency, µM (highest dose often 37.9 µM), without a hit: top-dose activity change, negative = inhibition, actives largely listed as inhibitors; 300,000 tested, 1.2% active; AID 540256; calls by dose curve; tested in HEK293 cells; further: potency means the concentration at half of the fitted maximal effect; nearly all actives have a fitted effect of over 50% in size
# MARV entry inh – blocks Marburg virus binding to or entry into cells; Marburg virus pseudotyped entry inhibition, cell reporter; Potency, µM (highest dose often 37.8 µM), for the others: at the highest dose activity change, negative = inhibition, most hits filed as inhibitors; 300,000 tested, 1.8% active; AID 540276; calls by dose curve; tested in HEK293 cells; further: potency means the concentration at half of the fitted maximal effect
# Starred values were filed as active, the others as inactive; i = inactive; ? = inconclusive; nt = not tested or not shown; [ ] = another dose, or the depositor's remark. Hits are enriched below; roughly 6.5% of the tested compounds scored in any of these assays. On the % scale 0 is the no-effect control and ±100 the full control effect.
SMILES,Vaccinia Venus,FMDV antiviral,Vaccinia mCherry,HCMV antiviral,LASV entry inh,MARV entry inh
COC(=O)CSC1=C(C#N)C(c2ccc(F)cc2)CC(=O)N1 (centres undefined),-18%,-23%,-20%,33,nt,nt
O=C(c1cccc(COc2cccc3ccccc23)c1)N1CCCC1,nt,14%,nt,-5,8.2µM*,?
Cc1cc2[nH]c3c(c[n+](C)c4ccccc34)c2cc1C,nt,-5%,nt,-98*,nt,nt
Cc1csc(C(C)N(C)C(=O)c2cnn(-c3nccc(-c4cc(C)sc4C)n3)c2C)n1 (centres undefined),-5%,48%,-14%,nt,nt,nt
COc1cccc(OC)c1C(=O)Nc1ccc2c(c1)OCCO2,nt,-3%,nt,-79*,-7%,2%
COc1ccccc1N1CCN(Cc2cc(C)c(C)cc2O)CC1,-3%,?,i,-20,-7%,?
CCOC(=O)Cc1ccc(NC(=O)c2ccc(C(C)(C)C)cc2)cc1,?,18µM*,?,-88*,13µM*,13µM*
COc1cc(-c2cc(C)c3c(OC)ccc(OC)c3n2)cc2c1OCCN(Cc1cn(C)nc1C)C2,22%,-3%,12%,nt,nt,nt
COc1ccc(-n2c(C)cc(C(=O)COC(=O)Cn3cnc4ccccc43)c2C)cc1,-30%,-25%,?,?,10%,-27%
O=C(Nc1cccc([N+](=O)[O-])c1)c1ccc2c(c1)OCCO2,-13%,-16%,-12%,-107*,?,?
COc1cccc(N(C(=O)c2snc(C(N)=O)c2N)C(C(=O)NCC2CCCO2)c2cccs2)c1 (centres undefined),-4%,9%,?,?,3%[46.1 µM],?
O=S(=O)(c1ccc(Cl)cc1)N1CCN=C1SCc1cccc(Cl)c1,-26%,?,-6%,-62*,?,-16%
CSc1c(CC(=O)Nc2ccc(F)cc2)n(Cc2ccccc2)c2ccccc12,-23%,-22%,-14%,-62*,-21%,?
COC(=O)C1=C(C)N(Cc2ccccc2)C(=NCc2cc(OC)c(OC)c(OC)c2)NC1c1cccc(F)c1 (centres undefined),nt,nt,nt,nt,?,-17%[14.2 µM]
Cc1ccc(N(CC(C)C)S(=O)(=O)c2nnc(NC(=O)C(C)C)s2)cc1,-4%,-11%,-7%,-21,4%[46.1 µM],nt
COc1cc2c(cc1Nc1nc(Nc3ccsc3C(N)=O)c3cc[nH]c3n1)N(C(=O)CN(C)C)CCC2,nt,nt,nt,nt,0.07µM*,nt
CCOC(=O)c1c(-c2ccccc2)oc2ccc(O)c(CN(C)C)c12,nt,0%,nt,-7,-29%,?
O=c1[nH]c(SCc2nc3c(cnn3-c3ccccc3)c(=O)[nH]2)nc2ccccc12,-2%,9%,nt,-92*,0.71µM*,1µM*
Cc1ccccc1C(=O)NC(C)c1nnc2n1CCN(Cc1ccnc3ccccc13)CC2 (centres undefined),-2%,5%,-14%,nt,nt,nt
Cc1ccc(NC(=O)COc2ccccc2CNC(C)(C)CC(C)(C)C)cc1,nt,0%,nt,-65*,nt,-2%
O=C(C[C@H]1C[C@H](C(=O)N2CCCCC2)[C@@]2(CCc3ccccc3)c3[nH]c4ccc(Cl)cc4c3CCN2C1=O)NCCCn1ccnc1,11µM*,?,-20%,-25,nt,nt
COc1cc(OC)c(/C=C/c2ccc3ccccc3[n+]2C)c(OC)c1,-27%,nt,?,nt,nt,nt
O=C(Nc1ccc(Cl)c([N+](=O)[O-])c1)ONC1=NCCCCC1,-5%,-9%,1%,-23,?,4%[46.1 µM]
COc1ccc(-c2coc3c(C(=O)NCc4cccc(Cl)c4)cccc23)c(C)c1,-22%,0%,-26%,-62*,nt,nt
Cc1cc(C)cc(-n2ccn(Cc3ccccc3C)c(=O)c2=O)c1,-2%,17%,3%,?,0%[46.1 µM],nt
O=C(C[n+]1ccc(Cl)c2ccc(Cl)cc21)c1ccc(F)cc1,-6%,nt,-15%,nt,nt,nt
COc1ccc(NS(=O)(=O)c2cc(NC(=O)C(CC(C)C)NC(N)=O)ccc2N2CCOCC2)cc1 (centres undefined),nt,32%,nt,-68*,nt,nt
